Our source for the growth values is PubChem BioAssay (NCI).

About 83,000 compounds went through this panel and 20% of them were active in at least one assay; those are over-represented in the sample as a whole.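 Results are percent growth after 48 hours of single-concentration exposure. 100 means growth as in untreated cells, lower positive values show inhibition; negative values down to -100 show cell death.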 Values without a mark were called inactive. Calls of active or inactive are those of the source. Rule for the calls: active = growth percent below 10; inactive = the rest.

This experiment deals with MDA-MB-468 breast. The experiment is described as follows: NCI-60 one-dose screen, 48 h (100 = growth as untreated, 0 = no growth, -100 = all killed). The settings on record: 10 µM unless noted.
With `N#CC1=C(N)Oc2c(ccc3ccccc23)C1c1ccccc1Cl` (configuration not stated), the growth was 8.77% (active).

As for `CC(=O)CSC(C)=O`, the growth is 99.1%.

For `CCS(=O)(=O)Nc1ccc(C(=O)CC2(O)C(=O)Nc3ccccc32)cc1` (configuration not stated), the growth was 95.4%.

Take `O=c1c2sc3ncc(Br)cc3c2ncn1-c1cccc(Cl)c1`: the growth was 89.8%.

As for `COc1cc(-c2nc(-c3nc4cc(C(=O)c5ccccc5)ccc4[nH]3)cc3c2[nH]c2ccccc23)cc(OC)c1OC`, the growth was 93%.

Consider `CO[C@H]1/C=C/O[C@@]2(C)Oc3c(C)c(O)c4c(O)c(c5c(nc6cc(C)ccn65)c4c3C2=O)NC(=O)/C(C)=C\C=C\[C@H](C)[C@H](O)[C@@H](C)C(O)[C@@H](C)[C@H](OC(C)=O)[C@@H]1C` (some centres not stated), for which the growth is 105%.

Regarding `Cc1ncc(C(=O)Nc2ccc(CN3CCN(C)CC3)c(C(F)(F)F)c2)cc1C#Cc1cnc(N)c2ccc(C#N)cc12`, the growth is 48.2%.

Consider `Nc1nc(=S)c2ncn(C3OC(COC(=O)c4ccc(Cl)cc4)C(OC(=O)c4ccc(Cl)cc4)C3OC(=O)c3ccc(Cl)cc3)c2[nH]1` (configuration not stated), for which the growth is 23.6%.

For `COc1ccc(/C=C2\Oc3cc(OCCCCN4CCCC4)ccc3C2=O)cc1`, the growth was 74.5%.

For the molecule `C=CCN(C)S(=O)(=O)/N=C1\NC(=O)NC1=C(Cl)Cl`, the growth is 28.7%.

Take `COc1ccc(-c2conc2-c2ccccc2)cc1`: the growth is -4.68% (active).

As to `COc1ccc2c(c1)OC(N)=C(C#N)C2c1ccc(F)cc1` (configuration not stated), the growth is 7.54% (active).

In the case of `CC(=O)CC(C)(C)c1ccc(Cl)cc1`, the growth is 90.4%.

As to `c1cc2nc(-c3cn[nH]c3)c3c(c2cc1-c1cn[nH]c1)C1CCC3C1` (configuration not stated), the growth was 78.9%.

`COc1ccc(/C=C(/C(=O)N2CCCCC2)c2cc(OC)c(OC)c(OC)c2)cc1`: the growth is 13.3%.

`Cc1cccc(Oc2ccc(Nc3ncnc4ccc(NC(=O)CN(C)C)cc34)cc2Cl)c1`: the growth is -45.2% (active).

For the molecule `CN(C)CCCC(=O)Nc1ccc(Cn2nnc3c2C(=O)c2nnn(Cc4ccc(NC(=O)CCCN(C)C)cc4)c2C3=O)cc1`, the growth was -62.7% (active).

Regarding `O=C(O)C1(C(=O)O)CCC1.[NH2-].[NH2-].[Pt+2]`, the growth is 106%.

Turning to `COc1ccc(S(=O)(=O)NCCCNc2nccc(-c3c(-c4ccc(F)cc4)nc4sccn34)n2)cc1`, the growth is 61.2%.

For `CCN(C(C)=O)c1ccc([N+](=O)[O-])cc1`, the growth is 103%.

For `F`, the growth is 40.9% [6.87 mM].

As to `Cc1cc(C)cc(NC2=C(Cl)C(=O)c3nc(C)ccc3C2=O)c1`, the growth is -75.8% (active).
